According to PubChem BioAssay (NCATS):
Results filed as inconclusive are left out. The source made the active and inactive calls. Calls follow the shape of the dose curve; as a rule, active = well fitted cell-killing curve with a large enough effect; inconclusive = small, poorly fitted or top-dose-only effect, or effect the other way; inactive = flat fitted curve, though single readings scatter.

Experiments:
Test in all cases: Primary qHTS to identify gynecologic anti-cancer compounds using libraries of approved drugs and bioactive compounds (AID 1345084); also: nearly all actives have a fitted effect of over 55% in size
CAOV3 = conditions: Gynecologic cancer cell panel viability, ATPlite luminescence, 48 h; series mostly up to 57.5 µM
Outline: (§1)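 Cell viability after 48 h drug treatment, ATPlite luminescence readout; five doses.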

CASKI = conditions: Gynecologic cancer cell panel viability, ATPlite luminescence, 48 h; series mostly up to 57.5 µM
Outline: as §1

Es-2 = conditions: Gynecologic cancer cell panel viability, ATPlite luminescence, 48 h; series mostly up to 57.5 µM
Outline: as §1

HeLa = conditions: Gynecologic cancer cell panel viability, ATPlite luminescence, 48 h; series mostly up to 57.5 µM
Outline: as §1

Hek293T = conditions: Gynecologic cancer cell panel viability, ATPlite luminescence, 48 h, control line for the selectivity index; series mostly up to 57.5 µM
Outline: as §1

JEG-3 = conditions: Gynecologic cancer cell panel viability, ATPlite luminescence, 48 h; series mostly up to 57.5 µM
Outline: as §1

OV90 = conditions: Gynecologic cancer cell panel viability, ATPlite luminescence, 48 h; series mostly up to 57.5 µM
Outline: as §1

PA-1 = conditions: Gynecologic cancer cell panel viability, ATPlite luminescence, 48 h; series mostly up to 57.5 µM
Outline: as §1

SKOV3 = conditions: Gynecologic cancer cell panel viability, ATPlite luminescence, 48 h; series mostly up to 57.5 µM
Outline: as §1

Tov-21-G = conditions: Gynecologic cancer cell panel viability, ATPlite luminescence, 48 h; series mostly up to 57.5 µM
Outline: as §1

Tov112D = conditions: Gynecologic cancer cell panel viability, ATPlite luminescence, 48 h; series mostly up to 57.5 µM
Outline: as §1
% is scaled to controls: 0 for no effect and ±100 for the full control effect.

COc1ccc2c(c1)O[C@H](O[C@@H]1O[C@H](CO)[C@@H](O)[C@H](O)[C@H]1O)C(=O)N2
inactive: Potency (CAOV3) | Potency (CASKI) | Potency (Es-2) | Potency (HeLa) | Potency (Hek293T) | Potency (JEG-3) | Potency (OV90) | Potency (PA-1) | Potency (SKOV3) | Potency (Tov-21-G) | Potency (Tov112D)

C/C=C(\C)C(=O)O[C@@H](C)[C@H]1CC[C@]2(O)C3CCC4C[C@@H](OC5CC(OC)C(OC6CC(OC)C(OC7CC(OC)C(OC8OC(C)C(OC9OC(CO)C(O)C(O)C9O)C(OC)C8O)C(C)O7)C(C)O6)C(C)O5)CC[C@]4(C)C3[C@H](O)[C@@H](O)[C@]12C (stereo partly drawn)
inactive: activity change, negative = cytotoxicity (CAOV3) 3.47% [at 6.55 µM] | activity change, negative = cytotoxicity (CASKI) -2.65% [at 6.55 µM] | activity change, negative = cytotoxicity (Es-2) 10.2% [at 6.55 µM] | activity change, negative = cytotoxicity (HeLa) 3.49% [at 6.55 µM] | activity change, negative = cytotoxicity (Hek293T) 1.78% [at 6.55 µM] | activity change, negative = cytotoxicity (JEG-3) -1.08% [at 6.55 µM] | activity change, negative = cytotoxicity (OV90) 15.4% [at 6.55 µM] | activity change, negative = cytotoxicity (PA-1) 3.34% [at 6.55 µM] | activity change, negative = cytotoxicity (SKOV3) -4.09% [at 6.55 µM] | activity change, negative = cytotoxicity (Tov-21-G) 13.7% [at 6.55 µM] | activity change, negative = cytotoxicity (Tov112D) 8.06% [at 6.55 µM]

COC(=O)C1=CO[C@@H](O[C@@H]2O[C@H](CO[C@@H]3O[C@H](COC(=O)/C=C/c4ccc(O)cc4)[C@@H](O)[C@H](O)[C@H]3O)[C@@H](O)[C@H](O)[C@H]2O)[C@@H]2C(CO)=CC[C@H]12
inactive: Potency (CAOV3) | Potency (CASKI) | Potency (Es-2) | Potency (HeLa) | Potency (Hek293T) | Potency (JEG-3) | Potency (OV90) | Potency (PA-1) | Potency (SKOV3) | Potency (Tov-21-G) | Potency (Tov112D)

CC[C@H]1OC(=O)[C@H](C)[C@@H](OC2C[C@@](C)(OC)[C@@H](O)[C@H](C)O2)[C@H](C)[C@@H](OC2O[C@H](C)C[C@H](NC)[C@H]2O)[C@](C)(O)C[C@@H](C)CN(C)[C@H](C)[C@@H](O)[C@]1(C)O (stereo partly drawn)
inactive: Potency (CAOV3) | Potency (CASKI) | Potency (Es-2) | Potency (HeLa) | Potency (Hek293T) | Potency (JEG-3) | Potency (OV90) | Potency (PA-1) | Potency (SKOV3) | Potency (Tov-21-G) | Potency (Tov112D)

CC(=O)O[C@H]1[C@H](C)[C@@H](O)[C@H]2[C@@H]1C=C(C(=O)O)[C@H]1C[C@@H]3[C@H]([C@H]21)[C@H]1C(=O)O[C@@H]2CC[C@@]3(C)O[C@]1(O)[C@@H]2C
inactive: Potency (CAOV3) | Potency (CASKI) | Potency (Es-2) | Potency (HeLa) | Potency (Hek293T) | Potency (JEG-3) | Potency (OV90) | Potency (PA-1) | Potency (SKOV3) | Potency (Tov-21-G) | Potency (Tov112D)

CC(C)c1nc(N(C)S(C)(=O)=O)nc(-c2ccc(F)cc2)c1/C=C/[C@@H](O)C[C@@H](O)CC(=O)O
inactive: Potency (CAOV3) | Potency (CASKI) | Potency (Es-2) | Potency (HeLa) | Potency (Hek293T) | Potency (JEG-3) | Potency (OV90) | Potency (PA-1) | Potency (SKOV3) | Potency (Tov-21-G) | Potency (Tov112D)

CC1[C@@H](O)[C@@H](O)C2[C@]3(C)C(C[C@H]4OC(=O)[C@H](O)[C@]1(O)[C@@]24C)C(C)(O)C[C@H](O)[C@H]3O (stereo partly drawn)
inactive: Potency (CAOV3) | Potency (CASKI) | Potency (Es-2) | Potency (HeLa) | Potency (Hek293T) | Potency (JEG-3) | Potency (OV90) | Potency (PA-1) | Potency (SKOV3) | Potency (Tov-21-G) | Potency (Tov112D)

NCCOCCOCCNC(=O)Cc1ccc(Nc2nc(NCc3ccc(F)cc3)nc(NCC3CCCCC3)n2)cc1
inactive: Potency (CAOV3) | Potency (CASKI) | Potency (Es-2) | Potency (HeLa) | Potency (Hek293T) | Potency (JEG-3) | Potency (OV90) | Potency (PA-1) | Potency (SKOV3) | Potency (Tov-21-G) | Potency (Tov112D)

COc1cccc(-c2ccc([C@@H](Oc3cc(-c4ccc(C[C@H](N)C(=O)O)cc4)nc(N)n3)C(F)(F)F)cc2)c1
inactive: Potency (CAOV3) | Potency (CASKI) | Potency (Es-2) | Potency (HeLa) | Potency (Hek293T) | Potency (JEG-3) | Potency (OV90) | Potency (PA-1) | Potency (SKOV3) | Potency (Tov-21-G) | Potency (Tov112D)

CCC(NC(=O)CC(NC(=O)C(CO)NC(=O)C(CC)NC(=O)c1ccc[nH]1)c1ccccc1)C(=O)O (stereo not drawn)
inactive: Potency (CAOV3) | Potency (CASKI) | Potency (Es-2) | Potency (HeLa) | Potency (Hek293T) | Potency (JEG-3) | Potency (OV90) | Potency (PA-1) | Potency (SKOV3) | Potency (Tov-21-G) | Potency (Tov112D)

C[C@]12CCC[C@](C)(C(=O)O)C1CCC13C=C(CO)C(CCC12)C3 (stereo partly drawn)
inactive: Potency (CAOV3) | Potency (CASKI) | Potency (Es-2) | Potency (HeLa) | Potency (Hek293T) | Potency (JEG-3) | Potency (OV90) | Potency (PA-1) | Potency (SKOV3) | Potency (Tov-21-G) | Potency (Tov112D)

C=CC1(C)CC(OC(=O)C(=C)C(O)COC(C)=O)C(C(=C)C(=O)OC)C(O)C1C(=C)CO (stereo not drawn)
inactive: Potency (CAOV3) | Potency (CASKI) | Potency (Es-2) | Potency (HeLa) | Potency (Hek293T) | Potency (JEG-3) | Potency (OV90) | Potency (PA-1) | Potency (SKOV3) | Potency (Tov-21-G) | Potency (Tov112D)

C=C(C)[C@@H](C)[C@H]1O[C@]23C[C@]4(CO2)C(CCC2[C@@]5(C)CC[C@H](O[C@@H]6OC[C@H](O)[C@H](O[C@@H]7O[C@H](CO)[C@@H](O)[C@H](O)[C@H]7O)[C@H]6O[C@@H]6O[C@@H](CO)[C@H](O)[C@H]6O)C(C)(C)C5CC[C@]24C)C3[C@@](C)(O)[C@@H]1OC(C)=O (stereo partly drawn)
inactive: activity change, negative = cytotoxicity (CAOV3) 12.4% [at 11.6 µM] | activity change, negative = cytotoxicity (CASKI) -5.16% [at 11.6 µM] | activity change, negative = cytotoxicity (Es-2) 4.13% [at 11.6 µM] | activity change, negative = cytotoxicity (HeLa) -18.1% [at 11.6 µM] | activity change, negative = cytotoxicity (Hek293T) -2.35% [at 11.6 µM] | activity change, negative = cytotoxicity (JEG-3) 10.2% [at 11.6 µM] | activity change, negative = cytotoxicity (OV90) 2.63% [at 11.6 µM] | activity change, negative = cytotoxicity (PA-1) 20.8% [at 11.6 µM] | activity change, negative = cytotoxicity (SKOV3) 6.78% [at 11.6 µM] | activity change, negative = cytotoxicity (Tov-21-G) 0.172% [at 11.6 µM] | activity change, negative = cytotoxicity (Tov112D) 3.31% [at 11.6 µM]
